Measurements reported in PubChem BioAssay AID1159580 (chemical genetic matrix, 2015).
In all, about 5,500 compounds went through this assay and about 2,000 (36%) were called active. Another 18% or so got no clear call; they are omitted. No stated cut-off is given here; in the data, active means normalized growth mostly below about 0.91 (no sharp cut-off); inconclusive means no clear call, values can overlap the other calls; inactive means mostly above about 0.92. This is one part of the list.

Assay: chemical genetic growth profiling, strain panel (AID 1159580);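 further: tested at 20 µM; growth read once vehicle control cultures reached saturation at 30 °C; 1 = growth at the plate median or of vehicle wells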
Details: growth OD

Measured: normalized growth

CC(=O)[C@H]1CCC2C3C[C@H](C)C4=CC(=O)CC[C@]4(C)C3[C@@H](O)C[C@@]21C (some centres undefined)
inactive: S. cerevisiae deletion strains, locus YJR075W, strain HOC1, stronger effect = lower value 0.993 | S. cerevisiae deletion strains, locus YKL009W, strain mrt4, stronger effect = lower value 0.991 | S. cerevisiae deletion strains, locus YKL068W, stronger effect = lower value 0.977 | S. cerevisiae deletion strains, locus YKL085W, strain MDH1 (second series), stronger effect = lower value 0.96 | S. cerevisiae deletion strains, locus YKL085W, strain MDH1, stronger effect = lower value 0.96 | S. cerevisiae deletion strains, locus YKL160W, strain elf1, stronger effect = lower value 0.956 | S. cerevisiae deletion strains, locus YKL190W, strain CNB1, stronger effect = lower value 0.989 | S. cerevisiae deletion strains, locus YKR001C, strain vps1, stronger effect = lower value 0.998 | S. cerevisiae deletion strains, locus YKR026C, strain gcn3, stronger effect = lower value 0.986 | S. cerevisiae deletion strains, locus YKR091W, strain srl3, stronger effect = lower value 0.977 | S. cerevisiae deletion strains, locus YLL001W, strain dnm1, stronger effect = lower value 0.947 | S. cerevisiae deletion strains, locus YLL026W, stronger effect = lower value 0.99 | S. cerevisiae deletion strains, locus YLL041C, strain sdh2, stronger effect = lower value 0.983 | S. cerevisiae deletion strains, locus YLR027C, strain aat2, stronger effect = lower value 0.996 | S. cerevisiae deletion strains, locus YLR039C, strain RIC1, stronger effect = lower value 0.785 | S. cerevisiae deletion strains, locus YLR058C, strain SHM2, stronger effect = lower value 0.98 | S. cerevisiae deletion strains, locus YLR102C, strain apc9, stronger effect = lower value 0.975 | S. cerevisiae deletion strains, locus YLR113W, strain HOG1, stronger effect = lower value 0.993 | S. cerevisiae deletion strains, locus YLR221C, strain rsa3, stronger effect = lower value 0.945 | S. cerevisiae deletion strains, locus YLR258W, strain gsy2, stronger effect = lower value 0.986 | S. cerevisiae deletion strains, locus YLR262C, strain YPT6 (second series), stronger effect = lower value 0.95 | S. cerevisiae deletion strains, locus YLR262C, strain YPT6, stronger effect = lower value 0.901 | S. cerevisiae deletion strains, locus YLR268W, strain sec22, stronger effect = lower value 0.995 | S. cerevisiae deletion strains, locus YLR320W, strain mms22, stronger effect = lower value 0.961 | S. cerevisiae deletion strains, locus YLR330W, strain CHS5, stronger effect = lower value 0.988 | S. cerevisiae deletion strains, locus YLR342W, strain FKS1 (second series), stronger effect = lower value 0.99 | S. cerevisiae deletion strains, locus YLR342W, strain FKS1, stronger effect = lower value 0.972 | S. cerevisiae deletion strains, locus YLR357W, strain rsc2, stronger effect = lower value 0.948 | S. cerevisiae deletion strains, locus YLR370C, strain arc18, stronger effect = lower value 0.959 | S. cerevisiae deletion strains, locus YLR371W, strain rom2, stronger effect = lower value 0.978 | S. cerevisiae deletion strains, locus YLR384C, strain iki3, stronger effect = lower value 0.987 | S. cerevisiae deletion strains, locus YLR418C, strain cdc73, stronger effect = lower value 0.97 | S. cerevisiae deletion strains, locus YML016C, strain PPZ1, stronger effect = lower value 0.994 | S. cerevisiae deletion strains, locus YML032C, strain rad52, stronger effect = lower value 1.01 | S. cerevisiae deletion strains, locus YML120C, strain ndi1, stronger effect = lower value 0.95 | S. cerevisiae deletion strains, locus YML124C, strain tub3, stronger effect = lower value 0.98 | S. cerevisiae deletion strains, locus YMR058W, strain fet3, stronger effect = lower value 0.989 | S. cerevisiae deletion strains, locus YMR078C, strain ctf18, stronger effect = lower value 0.96 | S. cerevisiae deletion strains, locus YMR125W, strain sto1, stronger effect = lower value 0.954 | S. cerevisiae deletion strains, locus YMR129W, stronger effect = lower value 0.983 | S. cerevisiae deletion strains, locus YMR205C, strain PFK2, stronger effect = lower value 0.938 | S. cerevisiae deletion strains, locus YMR223W, strain ubp8, stronger effect = lower value 0.953 | S. cerevisiae deletion strains, locus YMR231W, strain pep5, stronger effect = lower value 0.989 | S. cerevisiae deletion strains, locus YMR307W, strain GAS1, stronger effect = lower value 1.04 | S. cerevisiae deletion strains, locus YNL067W, strain RPL9B, stronger effect = lower value 0.99 | S. cerevisiae deletion strains, locus YNL071W, strain lat1, stronger effect = lower value 0.973 | S. cerevisiae deletion strains, locus YNL153C, strain GIM3, stronger effect = lower value 0.997 | S. cerevisiae deletion strains, locus YNL183C, strain NPR1, stronger effect = lower value 0.931 | S. cerevisiae deletion strains, locus YNL209W, strain ssb2, stronger effect = lower value 0.994 | S. cerevisiae deletion strains, locus YNL233W, strain BNI4, stronger effect = lower value 1 | S. cerevisiae deletion strains, locus YNL248C, strain rpa49, stronger effect = lower value 0.985 | S. cerevisiae deletion strains, locus YNL250W, strain rad50, stronger effect = lower value 0.961 | S. cerevisiae deletion strains, locus YNL271C, strain bni1, stronger effect = lower value 0.972 | S. cerevisiae deletion strains, locus YNL298W, strain CLA4, stronger effect = lower value 0.986 | S. cerevisiae deletion strains, locus YNL307C, strain MCK1, stronger effect = lower value 0.976 | S. cerevisiae deletion strains, locus YNL322C, strain KRE1 (second series), stronger effect = lower value 0.982 | S. cerevisiae deletion strains, locus YNR049C, strain mso1, stronger effect = lower value 0.985 | S. cerevisiae deletion strains, locus YNR052C, strain pop2, stronger effect = lower value 0.986 | S. cerevisiae deletion strains, locus YOL006C, strain TOP1, stronger effect = lower value 0.931 | S. cerevisiae deletion strains, locus YOL012C, strain htz1 1.85 | S. cerevisiae deletion strains, locus YOL147C, strain pex11, stronger effect = lower value 0.986 | S. cerevisiae deletion strains, locus YOR001W, strain rrp6, stronger effect = lower value 1.03 | S. cerevisiae deletion strains, locus YOR061W, strain CKA2, stronger effect = lower value 0.982 | S. cerevisiae deletion strains, locus YOR069W, strain VPS5, stronger effect = lower value 0.991 | S. cerevisiae deletion strains, locus YOR070C, strain gyp1, stronger effect = lower value 0.986 | S. cerevisiae deletion strains, locus YOR080W, strain dia2, stronger effect = lower value 0.984 | S. cerevisiae deletion strains, locus YOR083W, strain WHI5, stronger effect = lower value 0.972 | S. cerevisiae deletion strains, locus YOR106W, strain vam3, stronger effect = lower value 0.955 | S. cerevisiae deletion strains, locus YOR136W, strain idh2, stronger effect = lower value 1 | S. cerevisiae deletion strains, locus YOR144C, strain elg1, stronger effect = lower value 0.992 | S. cerevisiae deletion strains, locus YOR184W, strain ser1, stronger effect = lower value 0.962 | S. cerevisiae deletion strains, locus YOR231W, strain MKK1, stronger effect = lower value 0.977 | S. cerevisiae deletion strains, locus YOR265W, strain rbl2, stronger effect = lower value 0.988 | S. cerevisiae deletion strains, locus YOR270C, strain vph1, stronger effect = lower value 0.933 | S. cerevisiae deletion strains, locus YOR290C, strain snf2, stronger effect = lower value 0.895 | S. cerevisiae deletion strains, locus YOR316C, strain cot1, stronger effect = lower value 0.979 | S. cerevisiae deletion strains, locus YPL051W, strain arl3, stronger effect = lower value 0.983 | S. cerevisiae deletion strains, locus YPL055C, strain LGE1, stronger effect = lower value 0.991 | S. cerevisiae deletion strains, locus YPL078C, strain atp4, stronger effect = lower value 0.96 | S. cerevisiae deletion strains, locus YPL106C, strain sse1, stronger effect = lower value 0.968 | S. cerevisiae deletion strains, locus YPL240C, strain hsp82, stronger effect = lower value 0.989 | S. cerevisiae deletion strains, locus YPL241C, strain CIN2, stronger effect = lower value 0.995 | S. cerevisiae deletion strains, locus YPL256C, strain CLN2, stronger effect = lower value 0.983 | S. cerevisiae deletion strains, locus YPR119W, strain clb2, stronger effect = lower value 0.978 | S. cerevisiae deletion strains, locus YPR141C, strain kar3, stronger effect = lower value 0.961 | S. cerevisiae deletion strains, locus YPR163C, strain tif3, stronger effect = lower value 0.987 | S. cerevisiae deletion strains, locus YPR167C, strain met16, stronger effect = lower value 0.984 | S. cerevisiae deletion strains, strain wtn01, stronger effect = lower value 0.983 | S. cerevisiae strains, strain wild type, stronger effect = lower value 0.994
